Records with an inconclusive call do not appear. A number with no mark means an inactive call. Calls of active or inactive are those of the source. Unless noted, calls come from the whole dose curve; as a rule, active = well fitted cell-killing curve with a large enough effect in the repeat runs; inconclusive = weak or mixed curves, or effect the other way; inactive = flat fitted curve, though single readings scatter.
% is set by controls: 0 for no effect and ±100 for the full control effect; potency is the fitted concentration of half-maximal effect.

The first assay is described as follows: Nuclear factor erythroid 2-related factor 2/antioxidant responsive element (Nrf2/ARE) small molecule agonists: qHTS cell viability counter screen in human keratinocytes (AID 1919968). Note: nearly all actives have a fitted effect of over 55% in size. Particulars: KeratinoSens HaCaT ARE cells viability, CellTiter-Fluor, 24 h; series mostly up to 92.4 µM; activity change, negative = cytotoxicity: at the top concentration. The essentials:
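Fluorescence read-out from CellTiter-Fluor after 1 h at 37 C. Wells held HaCaT-derived ARE-luciferase reporter cells (1,500/well) treated 23 h with DMSO-dissolved compounds. Run in the same wells as the luciferase agonist read.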
Background: In qHTS, concentration-response curves come from the screen itself.
Take `O=C=NCC1CCCC(CN=C=O)C1` (stereo not given): the “activity change, negative = cytotoxicity” value is -0.126%. As to `CC(CCO)CCCC(C)(C)O` (stereo not given), the “activity change, negative = cytotoxicity” value was -1.8%.

As to `Cc1ccc2ccc3cccc4ccc1c2c34`, the “activity change, negative = cytotoxicity” value is 7.23%. Consider `CCOc1ccc(NS(=O)(=O)c2ccc(N)cc2)nn1`, for which the “activity change, negative = cytotoxicity” value is 0.487% [at 42.5 µM]. With `COC(=O)c1cc(Cl)cc(Cl)c1`, the “activity change, negative = cytotoxicity” value is -1.02%. `Oc1cc2ccccc2c2ccccc12`: the Potency is 13.7 µM (active). Turning to `Cc1ccc(-c2ncc(Cl)cc2-c2ccc(S(C)(=O)=O)cc2)cn1`, the “activity change, negative = cytotoxicity” value was 3.07% [at 42.5 µM].

With `Cc1[nH]c(C)c(Cl)c(=O)c1Cl`, the activity change, negative = cytotoxicity was 5.34% [at 19 µM].

Turning to `CCCNCCC`, the “activity change, negative = cytotoxicity” value is -0.506%. With `COc1cc(N)ccc1C`, the “activity change, negative = cytotoxicity” value was 2.73%.

Consider `Cc1ccc2c(c1)CCCN2`, for which the “activity change, negative = cytotoxicity” value is 1.67%.

With `NCCCCCCNCCCCCCN`, the “activity change, negative = cytotoxicity” value was -3.89%. On to `CC(C)(C)C1CCCCC1=O` (stereo not given), for which the “activity change, negative = cytotoxicity” value is -3.85%. On to `CN(C)CCOCCO`, for which the “activity change, negative = cytotoxicity” value is -3.96%. For the compound `CC1(C)CC(O)CC(C)(C)N1[O]`, the “activity change, negative = cytotoxicity” value was 1.13%. As for `C=CCCCCCCCCCCCCCC`, the activity change, negative = cytotoxicity is 5.7% [at 19 µM]. Still for that read-out and setting: then `CCN1C=CN(C)C1C` (stereo not given), with 2.32%. On to `CC[N+](C)(CC)CCOC(=O)C1c2ccccc2Oc2ccccc21`, for which the “activity change, negative = cytotoxicity” value is 5.53% [at 42.5 µM]. The same measure, in the same setting: in the case of `NCCCN(CCO)CCO` it was -1.3%; in that of `O=Cc1cc(O)ccc1Br`, 14.4%. As to `O=CN(CCO)CCO`, the “activity change, negative = cytotoxicity” value was 1.79%. In the case of `CCN(C(=O)N(CC)c1ccccc1)c1ccccc1`, the “activity change, negative = cytotoxicity” value was 0.0411%. With `CCC(CC)CO`, the “activity change, negative = cytotoxicity” value is 2.86%. The same measure, in the same setting: in the case of `CC/C=C\CC/C=C/CO` it was 0.161%; in that of `CC(CSC(=O)c1ccccc1)C(=O)N1C[C@@H](Sc2ccccc2)C[C@H]1C(=O)O` (stereo not given in full), -6.69% [at 19 µM]; in that of `Cc1ccccc1N=C(N)Nc1ccccc1C`, -0.0771%.

As for `C1C2OC2C2C1C1CC2C2OC12` (stereo not given), the “activity change, negative = cytotoxicity” value is 1.59%. As to `CC[N+](CC)(CC)CCOC(=O)C(C1CCCC1)C1CCCC1`, the “activity change, negative = cytotoxicity” value is 5.69% [at 42.5 µM]. With `O=C1CCCCCCCCCCCC(=O)OCCO1`, the “activity change, negative = cytotoxicity” value is 1.26%. The same measure, in the same setting: then `CCCCOC(=O)CCCCC(=O)OCCCC`, with 0.054%.

For `c1cc[c]([Bi]([c]2ccccc2)[c]2ccccc2)cc1`, the “activity change, negative = cytotoxicity” value was -6.01%. As for `C=C[Si](OC)(OC)OC`, the “activity change, negative = cytotoxicity” value is -1.75%. On to `CC(CC=O)CCCC(C)(C)O` (stereo not given), for which the “activity change, negative = cytotoxicity” value was 10.4%. As to `CCOC(=O)C1=NN(c2ccccc2)C(=O)C1`, the “activity change, negative = cytotoxicity” value is 2.01%. Take `Cc1c(Cl)cccc1Cl`: the “activity change, negative = cytotoxicity” value is 1.45%. As for `O=C1c2cccc3c2[C@H](CCC3)CN1[C@@H]1CN2CCC1CC2`, the “activity change, negative = cytotoxicity” value was -12.2% [at 42.5 µM]. Still for that read-out and setting: in the case of `CCCCC(CC)COC(=O)c1ccccc1` (stereo not given) it was 3.49%; in that of `CN(C)CCOC(=O)C(c1ccccc1)C1(O)CCCC1` (stereo not given), 4.07% [at 42.5 µM]. In the case of `CCN1CCC[C@H]1CNC(=O)c1c(OC)ccc(Br)c1OC`, the “activity change, negative = cytotoxicity” value was -5.34% [at 42.5 µM]. Regarding `CCCCCCCCCCCCCCCC(=O)OCC`, the “activity change, negative = cytotoxicity” value was 3.36%.

The next assay in a line: Nuclear factor erythroid 2-related factor 2/antioxidant responsive element (Nrf2/ARE) small molecule agonists: luciferase reporter gene qHTS assay in human keratinocytes (AID 1919969; calls by dose curve; note: nearly all actives have a fitted effect of over 35% in size). Particulars: KeratinoSens HaCaT ARE-luciferase, luminescence, 24 h; series mostly up to 92.4 µM; activity, positive = activation: at the top concentration. For orientation: Reporter assays use an easily measured gene product as a stand-in for the process of interest.
Consider `O=C=NCC1CCCC(CN=C=O)C1` (stereo not given), for which the “activity, positive = activation” value is 0.747%. For `CC(CCO)CCCC(C)(C)O` (stereo not given), the “activity, positive = activation” value was -6.67%. Regarding `Cc1ccc2ccc3cccc4ccc1c2c34`, the “activity, positive = activation” value was -1.38%. As for `CCOc1ccc(NS(=O)(=O)c2ccc(N)cc2)nn1`, the “activity, positive = activation” value was -14.2% [at 42.5 µM]. For `COC(=O)c1cc(Cl)cc(Cl)c1`, the “activity, positive = activation” value is 0.684%. With `Oc1cc2ccccc2c2ccccc12`, the “activity, positive = activation” value is -43%. For the compound `Cc1ccc(-c2ncc(Cl)cc2-c2ccc(S(C)(=O)=O)cc2)cn1`, the “activity, positive = activation” value was -9.05% [at 42.5 µM]. Regarding `Cc1[nH]c(C)c(Cl)c(=O)c1Cl`, the activity, positive = activation was 3.75% [at 19 µM]. Same read-out and setting: then `CCCNCCC`, with -0.158%; and `COc1cc(N)ccc1C`, with 16.1%. For `Cc1ccc2c(c1)CCCN2`, the “activity, positive = activation” value was 5.77%. With `NCCCCCCNCCCCCCN`, the “activity, positive = activation” value is -0.218%. The same measure, in the same setting: then `CC(C)(C)C1CCCCC1=O` (stereo not given), with -2.62%; and `CN(C)CCOCCO`, with -7.76%.

For `CC1(C)CC(O)CC(C)(C)N1[O]`, the “activity, positive = activation” value was 20.9%.

On to `C=CCCCCCCCCCCCCCC`, for which the activity, positive = activation was -0.484% [at 19 µM]. Turning to `CCN1C=CN(C)C1C` (stereo not given), the “activity, positive = activation” value was -3%. As to `CC[N+](C)(CC)CCOC(=O)C1c2ccccc2Oc2ccccc21`, the “activity, positive = activation” value was -0.815% [at 42.5 µM].

For `NCCCN(CCO)CCO`, the “activity, positive = activation” value is -6.38%.

For `O=Cc1cc(O)ccc1Br`, the Potency is 49.2 µM (active).

These data come from PubChem BioAssay (Tox21).
